The whole screen tested about 7,400 compounds, of which about 4,100 (55%) were called active. So high a share suggests a set chosen from earlier hits. These entries were drawn from the full list. Values without a mark were called inactive.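 The calls were made as follows: active = inhibition of yeast growth at or above a set limit in either of two repeat tests at 20 µM; inactive = the rest.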

This passage reports inhibition results from PubChem BioAssay AID463213 (Sanford-Burnham Center for Chemical Genomics, 2010).

The nature of this test: tim10-1 ts yeast growth inhibition, retested – single concentration, luminescence, S. cerevisiae, confirmation (AID 463213).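 Also: tim10-1 mutant grown at permissive 25 °C to find synthetic lethal compounds; 0% = DMSO yeast wells and 100% = medium wells without yeast.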 The note with it: S. cerevisiae tim10-1 ts strain growth, BacTiter-Glo, 24 h; at 20 µM; stronger effect = higher value.
What is called inhibition is the drop in the measured response relative to a control, in per cent. In the case of `Cc1ccc(-c2csc(NC(=O)C3=COCCO3)n2)cc1C`, the inhibition is 18.2%.

For `O=C(NC1CCCCC1)c1ccc(-c2ccc(Cl)cc2)o1`, the inhibition is 39% (active).

Regarding `CC1CCc2sc3nc(N4CCN(CCO)CC4)n4ncnc4c3c2C1` (stereo not given), the inhibition is 27.2%.

Consider `COc1ccc(-n2cc(-c3ccccc3)c3c(=S)nc[nH]c32)cc1`, for which the inhibition is 34.4% (active).

In the case of `N/C(=N\OC(=O)Nc1ccc(Cl)c(Cl)c1)c1ncc(C(F)(F)F)cc1Cl`, the inhibition is 67.4% (active).

In the case of `CCc1ccc(-c2cc3c(=O)n(CC(=O)NCCCN4CCN(Cc5ccccc5)CC4)nc(C)n3n2)cc1`, the inhibition is -46.4%.

In the case of `c1ccc(-c2nc(NCc3ccco3)c3ccccc3n2)cc1`, the inhibition is 42% (active).

For `COc1ccccc1C1C(C#N)=C(N)Oc2c1c(-c1ccccc1)nn2-c1ccccc1` (stereo not given), the inhibition was 21.8%.

In the case of `Cc1cc(C)c(S(=O)(=O)c2ccccc2)c(OC(=O)c2c(F)cccc2Cl)n1`, the inhibition is 41.5% (active).

As to `Nc1ccc(-c2nnc(-c3ccc(-c4ccccc4)cc3)o2)cc1`, the inhibition was 25.1%.

Consider `Cc1cccc(/C(N)=N/OC(=O)c2ccccc2Cl)c1`, for which the inhibition is 50.9% (active).

On to `c1ccc(-c2nnc3n2NC(c2ccc4c(c2)OCO4)S3)cc1` (stereo not given), for which the inhibition was 34% (active).

Consider `CCOC(=O)N1CCN(C(=O)c2cc3c(-c4ccc(Cl)cc4)nn(C)c3s2)CC1`, for which the inhibition was 22.4%.

As to `CCCCC(=O)Nc1nc(C)c(-c2csc(Nc3ccc(Cl)cc3)n2)s1`, the inhibition was 31% (active).

For the compound `CC(c1ccco1)N(C(=O)Nc1ccccc1)C1CCCCC1` (stereo not given), the inhibition was 19.4%.

On to `O=c1c(-c2ccc3c(c2)OCCO3)c(C(F)(F)F)oc2cc(O)cc(O)c12`, for which the inhibition is 22.5%.

Turning to `N/C(Cc1ccc([N+](=O)[O-])cc1)=N\OC(=O)C1CCCCC1`, the inhibition was 79.8% (active).

For `O=c1oc(-c2ccco2)nc2sc3c(c12)CCCCC3`, the inhibition was 3.45%.

Regarding `O=[N+]([O-])c1c(NCCO)cc(Sc2nc3ccccc3s2)c2nonc12`, the inhibition was 19% (active).

Regarding `CCCCCCCCn1c2c(c(=N)c3c1CCC3)CCCC2`, the inhibition is 30.4% (active).

Turning to `O=C(/C(=C/c1cccc(Cl)c1)c1nc2ccccc2[nH]1)c1ccccc1`, the inhibition is 38.7% (active).

As for `CCOC(=O)C1Cn2c(nc3c(c2=O)C(C)(CC)Cc2ccccc2-3)S1` (stereo not given), the inhibition was 10%.

Take `CCOC(=O)C1Sc2[nH]c(=O)sc2C(c2ccc(Cl)cc2)C1C(=O)OCC` (stereo not given): the inhibition is 33.5% (active).

For the compound `O=C(COC(=O)CCOc1ccccc1)Nc1cc(S(=O)(=O)N2CCCCC2)ccc1Cl`, the inhibition was 30.2%.

`O=C1[C@@H](c2ccccc2)[C@@H](c2ccccc2)N1c1cccnc1`: the inhibition was 66.5% (active).

Consider `Cc1cccc(CN2CCC(CNC(=O)Nc3ccc(F)c(Cl)c3)CC2)c1`, for which the inhibition was 14.9%.

With `N/C(=N\OC(=O)Cc1ccccc1[N+](=O)[O-])c1ccc(Br)cc1`, the inhibition is 55.3% (active).

Take `CC(C)c1nccn1S(=O)(=O)c1cc([N+](=O)[O-])ccc1Cl`: the inhibition is 28.7%.

Regarding `O=C(Nc1cccc(F)c1)NC1CCCCCCC1`, the inhibition is 20.1%.

`Cc1ccc2c(c1)C1CN(C)CCC1N2S(=O)(=O)c1ccc(Oc2ccc([N+](=O)[O-])cc2)cc1` (stereo not given): the inhibition is 22.1%.

Consider `O=C(CCc1ccc(S(=O)(=O)N2CCOCC2)cc1)Nc1ccc2ccccc2c1`, for which the inhibition is 28.1%.

Regarding `COC(=O)CSc1snnc1-c1ccc(Cl)c(Cl)c1`, the inhibition was 31.9% (active).

On to `O=C(CSC(=S)N1CCOCC1)c1cc(Br)cc(Br)c1O`, for which the inhibition was 46% (active).

As for `COc1ccc2c(c1)c(C(=O)N/N=C/c1cccs1)c(C)n2C`, the inhibition was 28.8%.

For `CC(C)(C)NC(=O)NC(=O)COC(=O)CCC1CCCCC1`, the inhibition was 37.9% (active).

In the case of `Cc1sc2ncnc(SCC(=O)Nc3ccc(CN4CCCC4)cc3)c2c1C`, the inhibition was 23.3%.

As to `CN(C)CCN(C(=O)C1=COCCO1)c1nc2ccc(Cl)cc2s1`, the inhibition is 69% (active).

Consider `COc1ccc(C(C[N+](=O)[O-])n2nc(C)cc2C)cc1` (stereo not given), for which the inhibition was 38.1% (active).

For `Cc1cccc(OCCNC(=S)NC(=O)c2cccnc2)c1`, the inhibition was 27.1%.

For `COc1ccc(NC(=O)c2cc3nc(-c4ccccc4)cc(C)n3n2)cc1OC`, the inhibition was 33.3% (active).

On to `Cc1cccc(NC(=S)N2CCC(c3nc4ccccc4s3)CC2)c1`, for which the inhibition is 30.5%.

As to `Cc1nc2ccccc2cc1OCc1ccc(F)cc1`, the inhibition was 9.05%.

Regarding `O=C(c1ccc2nc(N3CCOCC3)sc2c1)N1CCN(c2ccc(Cl)cc2)CC1`, the inhibition was 41.5% (active).

Turning to `O=C(O/N=C(/c1ccccc1)c1ccncc1)c1ccccc1[N+](=O)[O-]`, the inhibition is 35.3% (active).

As for `CC1=CC(C)(C)Nc2ccc(OC(=O)CN3C(=O)C4CCCCC4C3=O)cc21` (stereo not given), the inhibition is 22.8%.

Take `CCCc1cc(-c2nc(-c3ccc(C)cc3)cs2)ccn1`: the inhibition is 34.8% (active).

With `COc1ccc(Nc2nc(N)nc(CSC(=S)N3CCC(C)CC3)n2)cc1`, the inhibition was 29.9%.

As for `Cc1cc(Br)ccc1NC(=O)c1sc2ncn(CC(=O)N3CCN(c4ccccn4)CC3)c(=O)c2c1C`, the inhibition is -10.2%.

For the compound `COc1cc(N=Cc2c(O)[nH]c3ccccc23)cc(OC)c1OC`, the inhibition was 20.7%.

Take `CCOC(=O)C/C(C)=N\Nc1ccc([N+](=O)[O-])cc1[N+](=O)[O-]`: the inhibition was 9.35%.

For `Cc1cccc(NC(=S)Nc2ccc(Cl)c(Cl)c2)c1`, the inhibition is 50.9% (active).

Consider `CCCCCC1CCC(c2nnc(SCC(C)=O)o2)CC1` (stereo not given), for which the inhibition was 39.2% (active).

For `COc1ccccc1C1SCCN1C(=O)c1ccc([N+](=O)[O-])cc1` (stereo not given), the inhibition was 15.9%.

With `Cc1nnnn1/C(=C\c1ccccc1)C(=O)OCC(=O)N1CC2(C)CC1CC(C)(C)C2` (stereo not given), the inhibition is 48.4% (active).

For the compound `CN1CCN(c2ccccc2NC(=O)COc2ccc(C3CCCCC3)cc2)CC1`, the inhibition was 12.4%.

Turning to `COc1ccc(/C=N/Nc2ncnc3sc4c(c23)CCCC4)cc1O`, the inhibition is 17.2%.

Consider `CCOC(=O)c1ccccc1CN1C(=O)c2ccccc2S1(=O)=O`, for which the inhibition is 17.6%.

Turning to `S=c1[nH]nc(CSCc2ccc(Cl)cc2Cl)n1-c1ccccc1`, the inhibition is 24.7%.

On to `Fc1ccccc1/C=C1\CCCC2=C1Nc1ncnn1C2c1ccccc1F` (stereo not given), for which the inhibition is 30.5% (active).

Consider `O=C(Nc1nc(-c2ccco2)c(-c2ccco2)s1)c1ccco1`, for which the inhibition was 65.9% (active).

`Cc1ccc(C(=O)CCC(=O)N(C)CC(=O)Nc2c(Cl)cccc2Cl)cc1`: the inhibition is -3%.

On to `O=C(c1ccccc1)N1CCC(CC2CC(c3ccc(Cl)cc3)=NO2)(C(=O)NCC2CCCCC2)CC1` (stereo not given), for which the inhibition is 34% (active).

For the compound `CC(=O)/C(=N\Nc1ccc(Cl)cc1Cl)Sc1cccc2cccnc12`, the inhibition was 43% (active).

On to `Cc1cc(C)nc(S/C=C/C(=O)c2ccccc2)n1`, for which the inhibition was 71% (active).

On to `FC(F)(F)Oc1ccc(NC(=S)NCc2ccccc2)cc1`, for which the inhibition was 47% (active).

`CSc1nnc(NC(=O)c2nc(S(=O)(=O)Cc3ccc(C)cc3)ncc2Cl)s1`: the inhibition is -0.5%.

As to `Cc1cc(Nc2ccccc2)n(C(=O)c2ccc(N)cc2)n1`, the inhibition was 39.9% (active).

Turning to `O=C(Nc1nnc(SCc2c(Cl)cccc2Cl)s1)C1CCCO1` (stereo not given), the inhibition was 37% (active).

For `O=C(/C=C/c1ccc(Cl)c([N+](=O)[O-])c1)c1ccc(O)cc1`, the inhibition was 48.3% (active).

In the case of `COc1cc(/C=C2/C(=O)ON=C2C)ccc1OCc1ccccc1F`, the inhibition is 26.9%.

Consider `COc1ccc2nc(/N=C(\N)NC(=O)Nc3ccccc3)nc(C)c2c1`, for which the inhibition was 51% (active).

As to `Cc1[nH]n(-c2ccc([N+](=O)[O-])cc2)c(=O)c1C=NCCN1CCN(C(=O)c2ccccc2F)CC1`, the inhibition was 40.4% (active).

For the compound `Cc1nonc1C1CCCN1C(=O)c1cc(COc2cccc(C(F)(F)F)c2)on1` (stereo not given), the inhibition was 41.6% (active).

Turning to `CNC(=O)/C(C#N)=C/c1c(F)cccc1Cl`, the inhibition was 50.1% (active).

Turning to `Cc1cccc(C2c3[nH]c4ccccc4c3CCN2C(=O)c2cc(-c3cccn3C)n[nH]2)n1` (stereo not given), the inhibition was 14.3%.

For the compound `CCCN(CC1COc2ccccc2O1)C(=S)Nc1ccc(C)cc1` (stereo not given), the inhibition is 36.7% (active).

`Oc1c(Cl)cc(Cl)c(Cl)c1Cc1c(O)c(Cl)cc(Cl)c1Cl`: the inhibition was 88.7% (active).

With `Cc1nc(-c2ccccc2)cn2c1nc1ccccc12`, the inhibition is 36% (active).

Turning to `Cc1ccc(C(C[N+](=O)[O-])c2c(C)cc3ccccn23)cc1` (stereo not given), the inhibition is 30.6% (active).

Turning to `Nc1ccccc1Sc1ccc(C(F)(F)F)cc1[N+](=O)[O-]`, the inhibition is 61.2% (active).

Consider `Cc1nc2sc(C(=O)c3ccccc3)c(N)c2c2c1CCCC2`, for which the inhibition was 37.9% (active).

With `CCOC(=O)C1(S(=O)(=O)c2ccccc2)CCN(Cc2ccccc2)CC1`, the inhibition is 14.3%.

For the compound `Cc1oc2cc(Br)c(O)c(Br)c2c1C(=O)c1ccccc1`, the inhibition was 36.2% (active).

For `Cn1c(CCCOc2ccc(Cl)cc2Cl)n[nH]c1=S`, the inhibition was 17.5%.

Consider `CC1CCc2c(sc3nc4n(c(=O)c23)CCS4)C1` (stereo not given), for which the inhibition was 37.5% (active).

With `Cc1ccc(C)c(N2CCN(C(=O)CCCCn3c(=O)[nH]c4ccccc4c3=O)CC2)c1`, the inhibition is 17.4%.

Take `COc1cc(Cl)c(C)cc1NC(=O)CSc1nnc(-c2ccco2)n1CC(C)C`: the inhibition is 24.4%.

With `O=C(NCCN1C(=O)S/C(=C\c2cccnc2)C1=O)c1cccc(OC(F)F)c1`, the inhibition was 27.6%.

As for `Cc1ccc(-c2ccc(/C=C(\C#N)C(N)=S)o2)c([N+](=O)[O-])c1`, the inhibition is 48.3% (active).

On to `CCCc1nc2c(c(=O)c3ccccc3n2C)c(=O)n1C1CCCCCC1`, for which the inhibition is 28.5%.

Consider `NC(=O)c1sc2nc3c(c(-c4ccccc4)c2c1N)CCC3`, for which the inhibition was 19.1%.

On to `COc1ccccc1-n1ccnc(SCC(=O)NC2CCCCC2)c1=O`, for which the inhibition was 11.8%.

`C=CCNc1nc(Nc2ccc(Cl)cc2)nc(OC)n1`: the inhibition was 2.4%.

With `Clc1ccccc1CSc1nnc(-c2ccco2)c(-c2ccco2)n1`, the inhibition is 27.3%.

As to `CS(=O)(=O)c1sc2nc(-c3ccccc3)cc(-c3ccccc3)c2c1N`, the inhibition was 33.8% (active).
